HCMV antiviral: inhibitors of human cytomegalovirus; HFF cells, HCMV-luciferase reporter, 72 h; active compounds read low; hit rate 4.5% among 410,000; activity change, negative = inhibition, % at 57.5 µM; in the data active = activity change below about -60%; inconclusive = no clear call, values can overlap the other calls; inactive = above about -39%
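Two-dose cell screen: HFF monolayers treated with compounds and infected with luciferase-expressing HCMV at 1 PFU/cell, 72 h at 37C, then lysed for luciferase measurement.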
Vaccinia mCherry: inhibitors of vaccinia virus infection (mCherry reporter signal); Potency, µM (doses to about 36.5 µM), for inactives: at the top dose activity change, negative = inhibition, most hits filed as inhibitors; hit rate 0.63% among 310,000; Vaccinia virus mCherry reporter infection, fluorescence; calls by dose curve; tested in A549 cells; note: potency is the fitted concentration of half-maximal effect; nearly all actives have a fitted effect of over 35% in size
VACV Venus inh: inhibitors of vaccinia virus (Venus reporter); Potency, µM (top dose mostly 36.5 µM), for inactives: top-dose activity change, negative = inhibition, usual class: inhibitors; hit rate 0.46% among 330,000; Vaccinia virus Venus reporter expression, fluorescence; AID 720580; calls by dose curve; tested in A549 cells; note: potency is the fitted concentration of half-maximal effect; nearly all actives have a fitted effect of over 30% in size
LASV entry inh: blocks Lassa virus binding to or entry into cells; Lassa virus pseudotype entry inhibition, cell reporter; Potency, µM (titrated, usually from 37.9 µM), without a hit: at the highest dose activity change, negative = inhibition, usual class: inhibitors; hit rate 1.2% among 300,000; calls by dose curve; tested in HEK293 cells; note: potency is the fitted concentration of half-maximal effect; nearly all actives have a fitted effect of over 50% in size
Marburg entry inh: inhibitors of Marburg virus binding or cell entry; hit rate 1.8% among 300,000; Marburg virus pseudotyped entry inhibition, cell reporter; Potency, µM (titrated, usually from 37.8 µM), inactives show at the highest dose activity change, negative = inhibition, most hits filed as inhibitors; calls by dose curve; tested in HEK293 cells; note: potency is the fitted concentration of half-maximal effect
HCV inhibitor: blocks hepatitis C virus; Potency, µM (top dose mostly 41.8 µM), without a hit: at the top dose activity change, negative = inhibition, actives largely listed as inhibitors; hit rate 3.4% among 340,000; AID 651820; Huh7.5.1 HCVcc-Cre infection, luciferase reporter, 44 h; active = well fitted inhibition curve with a large enough effect; inconclusive = small, poorly fitted or top-dose-only effect, or another doubt; inactive = no such curve, though single readings can be large or run the other way; note: potency is the fitted concentration of half-maximal effect
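Luciferase read-out (15 sec integration) after a 15 min room-temperature substrate step quantifies HCVcc-Cre infection. Cells, 1,000 per well, had compound added 4 h post-plating, then virus at ~0.5 moi, and were cultured 44 h.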
* marks the source's active call; other numbers are inactive results; i = inactive; ? = inconclusive; . = not tested or not shown; [ ] = dose if it differs, or a comment. Most compounds without a hit are left out; they make up all but 7.8% or so of the library. % is set by controls: 0 for no effect and ±100 for the full control effect.

SMILES	HCMV antiviral	Vaccinia mCherry	VACV Venus inh	LASV entry inh	Marburg entry inh	HCV inhibitor
O=C(Nc1nc2ccccc2[nH]1)c1ccc(F)cc1	74	.	.	6.5µM*	?	10%
CCOc1ccc(N2C(N)=NC(N)=NC2(C)C)cc1	-68*	0%	?	5%	?	3%
Cc1c(CCCN)c2ccccc2n1Cc1ccccc1	-35	?	-26%	.	.	11µM*
Cc1ccc2oc(=O)n(Cc3ccccc3OC(C)C)c2c1	-19	.	.	29%	-12%	-1%
Cc1cc(C)c(C#N)c(SCS(=O)Cc2ccccc2)n1 (stereo not given)	-23	-10%	4%	-14%	-1%	?
Cc1ccc(-c2nc(CS(=O)CC(=O)NCc3ccc(Cl)cc3)c(C)o2)cc1 (stereo not given)	5	i	-21%	.	.	11µM*
Cc1ccc[n+](C(C)C(=O)c2ccc(Cl)cc2)c1 (stereo not given)	-5	.	.	.	.	10%
Cc1nc2nc[nH]n2c(=O)c1CCC(=O)Nc1ccc(F)cc1	-2	-10%	-5%	20%[46.1 µM]	16%[46.1 µM]	.
COC(=O)c1cc(C(=O)OC)n2c(C)cc3ccccc3c12	.	.	.	.	13%[14.2 µM]	.
Cn1cnc(S(=O)(=O)N2CCCC(C(=O)Nc3cccc(C#N)c3)C2)c1 (stereo not given)	59	-11%	-6%	11%[46.1 µM]	.	.
CC(=O)Nc1cccc(-c2ccnc3c2CC(C(=O)NCCc2ccccc2)O3)c1 (stereo not given)	-86*	-12%	-29%	.	.	.
CCOC(=O)c1c(C)[nH]c(CCC(=O)Nc2ccc(N(CC)CC)cc2C)c1C	12	-5%	-5%	?	.	.
CCn1c(=O)n(CC)c2cc(N3CCCC3)c(NC(=O)c3ccccc3F)cc21	-36	?	-8%	?	?	13µM*
CCOc1ccc(CCNC(=O)c2ccc(-c3nc(CSc4ccccc4)c(C)o3)cc2)cc1	11	-1%	-3%	6%[46.1 µM]	.	.
CCCCCOc1ccccc1CN1C(=O)C(=O)c2cc(C)ccc21	-93*	i	-11%	-19%[46.1 µM]	-26%[46.1 µM]	.
Cc1ncc(CO)c(/C=N/NC(=S)Nc2ccc(C(C)C)cc2)c1O	5	-20%[7.34 µM]	-2%[7.34 µM]	.	.	11µM*
O=C(NNc1ccccc1Br)C(O)(c1cccc(C(F)(F)F)c1)c1cccc(C(F)(F)F)c1	-99*	11µM*	?	?	?	?
CN(Cc1ccc(Cl)cc1)C(=O)c1ccc(S(=O)(=O)NCc2ccco2)cc1	-37	.	.	.	.	-27%
COc1ccc(/C=C/C(=O)Nc2ccc(S(=O)(=O)N3CCOCC3)cc2)c(OC)c1	?	.	.	.	.	10µM*
CC1=C(C(=O)OCC2CCCCC2)C(c2ccc(F)cc2F)CC(=O)N1 (stereo not given)	-105*	-15%	-17%	-3%[46.1 µM]	?	.
COc1cc(NC(=O)c2ccccc2Cl)ccc1NC(=O)c1cccs1	-38	-12%	-9%	8%	?	-24%
CCNC(=O)CC1C(=O)N(CC)C(=S)N1NC(=O)c1ccc(Cl)cc1 (stereo not given)	26	.	.	0%	1%	-9%
O=C(Nc1ccc(S(=O)(=O)NCCc2ccccc2)cc1)c1ccncc1	-20	.	.	.	.	11µM*
COc1ccc(CC(=O)Nc2sc3c(c2C(=O)Nc2ccccc2)CCCCC3)cc1	?	-24%[7.34 µM]	-17%[7.34 µM]	-8%[46.1 µM]	.	.
C/C(=N\NC(N)=O)C1(C)CCCCC1	-6	.	.	5%	16%	23%
COc1ccc(C(C(=O)NC(C)(C)C)N(C(=O)CCC(=O)Nc2cc(C)on2)c2cccc(F)c2)cc1 (stereo not given)	4	69%	-3%	16%	?	-11%
Cn1c(-c2cccs2)[n+](C)c2ccccc21	-8	-14%	-23%	9%[46.1 µM]	?	11µM*
CC(C)(C)n1nnnc1C(c1cccs1)N(Cc1ccc(Cl)cc1)CC1CCCO1 (stereo not given)	-70*	11µM*	?	?	?	?
CCN(C(=O)CSc1nc2ccccc2n1Cc1ccccc1C#N)c1ccccc1	-5	-17%	-12%	-3%[46.1 µM]	.	.
C(=Cc1cnc2ccccc2n1)c1ccc2c(c1)OCO2	-81*	?	-25%	.	.	.
